From PubChem BioAssay
Only some compounds are listed: those with a hit (about 19% of all), similar ones and a draw of the others.
ELG1 DNA repair – ELG1-dependent DNA repair inhibition. 330,000 compounds, 2.3% hits. HEK293T ELG1-luciferase reporter, luminescence, 16 h; DNA damage induced by 5-fluorouridine. Potency, µM (highest dose often 46.1 µM), hits mostly inhibitors; further: nearly all actives have a fitted effect of over 55% in size
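DMSO vehicle served as the neutral condition. Each well held 2,000 cells given 5-fluorouridine plus compound; after 16 hr at 37 °C/5% CO2, ONE-Glo was added and luciferase measured 30 min later.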
TDP1 inh – blocks human tyrosyl-DNA phosphodiesterase 1 | Q9NUW8 | recombinant TDP1, AlphaScreen DNA substrate cleavage | Potency, µM (top dose mostly 130 µM), most hits filed as inhibitors | 350,000 compounds, 0.28% hits; further: nearly all actives have a fitted effect of over 40% in size
Target sequence (Q9NUW8 whole entry, looked up): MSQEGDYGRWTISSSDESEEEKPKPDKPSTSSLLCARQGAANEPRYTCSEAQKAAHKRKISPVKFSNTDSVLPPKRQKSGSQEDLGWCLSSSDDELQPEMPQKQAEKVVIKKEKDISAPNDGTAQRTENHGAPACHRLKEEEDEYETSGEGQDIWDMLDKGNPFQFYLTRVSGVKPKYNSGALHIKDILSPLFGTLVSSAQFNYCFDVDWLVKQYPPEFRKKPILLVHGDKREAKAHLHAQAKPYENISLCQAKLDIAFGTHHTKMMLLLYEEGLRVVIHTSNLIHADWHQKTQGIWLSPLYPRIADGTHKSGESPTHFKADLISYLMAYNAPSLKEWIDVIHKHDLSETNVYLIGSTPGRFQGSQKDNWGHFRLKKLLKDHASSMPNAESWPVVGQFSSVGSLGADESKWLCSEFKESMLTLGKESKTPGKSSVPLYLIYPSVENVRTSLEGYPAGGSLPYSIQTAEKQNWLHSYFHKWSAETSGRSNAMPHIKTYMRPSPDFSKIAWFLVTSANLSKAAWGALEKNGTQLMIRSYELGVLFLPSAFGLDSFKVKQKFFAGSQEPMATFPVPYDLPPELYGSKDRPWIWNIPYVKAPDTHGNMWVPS
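Recombinant human Tdp1 (E. coli-expressed, 1 nM final) preincubated with compounds 15 min at room temperature, then 5'-biotin/3'-phosphotyrosine-FITC DNA substrate (15 nM final) added for 5 min. AlphaScreen beads (10 ug/ml final) added 10 min; cleavage lowers signal.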
Giardia killer – Giardia lamblia killing; Giardia lamblia trophozoite viability; activity change, % at 7.66 µM, hits read low; 340,000 compounds, 0.15% hits; AID 540267; in the data active means activity change below about -80%; inconclusive means between about -30% and that limit;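 further: parasites exposed to compound for two days anaerobically before the ATP read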
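Giardia trophozoites, 100 cells per well, were exposed to compounds for 48 hrs at 37 deg C under anaerobic conditions; viability was then read as ATP content by bioluminescence after 15-30 min at room temperature.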
TDP1 cell CPT – DT40-hTDP1 cell growth loss with CPT; 420,000 compounds, 12% hits; chicken DT40 Tdp1-/-;hTDP1 cells + 20 nM CPT, ATP luminescence, 48 h; Potency, µM (doses to about 46.2 µM), actives largely listed as inhibitors; further: nearly all actives have a fitted effect of over 55% in size
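Cell growth measured by CellTiter-Glo luminescence after a minimum 48 h, 37 C compound exposure with 20 nM CPT in Tdp1-knockout DT40 cells stably expressing hTDP1, seeded 400/well; qHTS titration format.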
DT40 TDP1 no CPT – qHTS for Inhibitors of human tyrosyl-DNA phosphodiesterase 1 (TDP1): qHTS in cells in absence of CPT; DT40 Tdp1-/- hTDP1 cells, no CPT, ATP luminescence, 48 h; Potency, µM (series often up to 46.2 µM), hits mostly inhibitors; 420,000 compounds, 15% hits; further: nearly all actives have a fitted effect of over 55% in size
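Readout: luminescence from CellTiter-Glo after 30 min in the dark at RT. Cells: DT40 Tdp1-/- with stable hTDP1, 400/well. Exposure: compounds alone, ≥48 hr, 37 °C.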
IL1B secr inh – inflammasome signaling inhibition, IL-1 beta readout. THP-1 LPS/ATP IL-1B secretion, AlphaLISA, 16 h; stronger effect = lower value. activity change, % at 57.5 µM. 360,000 compounds, 4.7% hits; in the data active means activity change below about -50%; inconclusive means mostly about -30% to -49%
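Secreted IL-1B measured by AlphaLISA bead assay after 16 h compound exposure of THP-1 cells; compounds (final up to 57.5 uM) added 1 h before LPS (250 ng/mL) and ATP (1.25 mM) stimulation; lower signal means less secretion.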
Hits are given with their value; . = inactive; ? = inconclusive; / = no result shown; ! = a repeat was not active; [ ] = dose if it differs, or a comment. Unless noted, the call rests on the fitted dose curve; in most records, active means well fitted curve in the direction sought with a large enough effect; inconclusive means small, poorly fitted or top-dose-only effect, or another doubt; inactive means no such curve, though single readings can be large; an effect the other way counts as inactive or inconclusive.

SMILES | ELG1 DNA repair | TDP1 inh | Giardia killer | TDP1 cell CPT | DT40 TDP1 no CPT | IL1B secr inh
Cc1ccc(S(=O)(=O)N2CCN(c3nc(-c4cccs4)nc4nc[nH]c34)CC2)cc1 | / | / | . | ? | ? | /
Cc1cc(=O)[nH]c(N/N=C/c2c(C)oc3ccccc23)n1 | . | . | . | 12µM | ? | .
CCCCN(C(=O)CC1OC(=O)c2ccccc21)c1c(N)n(CCCC)c(=O)[nH]c1=O (centres undefined) | ? | / | . | . | . | .
CN1CCN(C(CNC(=O)C(=O)Nc2ccc(F)cc2)c2cccnc2)CC1 (centres undefined) | / | . | / | . | . | /
COc1cccc(-c2nc(NCC3CCCO3)c3ccccc3n2)c1O (centres undefined) | ? | . | . | ? | ? | -84.0
O=C(CCC(=O)Nc1ccccc1Cl)N/N=C1\CCCc2ccccc21 | . | . | . | . | . | .
CN(C)c1ccc(CNC(=O)C2CCN(C(=O)c3ccc(-n4ccc5ccccc54)s3)CC2)cc1 | / | . | / | 21µM | 21µM | /
COc1cccc(CC(O)CC2c3c(cc4c(c3OC)OCO4)CCN2C)c1 (centres undefined) | / | / | . | 21µM | 15µM | .
CCOCCO | / | . | / | / | / | /
Cc1cc(C)c2c(=O)n(CC(=O)NCCCN3CCN(c4ccccc4F)CC3)sc2n1 | ? | . | . | 4.6µM | 3.3µM | ?
COc1ccc(C(CNC(=O)c2ccc(-c3nc4ccccc4s3)o2)N2CCCC2)cc1 (centres undefined) | ? | . | . | 23µM | 21µM | .
Cc1cc(OCC(=O)NCCc2c[nH]c3ccccc23)c2c(C)c(C)c(=O)oc2c1 | ? | / | . | ? | ? | .
Cc1ccc(/C=C/c2onc(C)c2S(=O)(=O)N2CCC(C(=O)Nc3ccc(C)c(N(C)C)c3)CC2)cc1 | / | . | / | 8.2µM | 9.2µM | /
COc1ccccc1CNC(=O)COC(=O)CCC(=O)c1cccs1 | . | . | . | . | . | .
O=C1NC2(CCCCCC2)C(=O)N1Cc1ccccc1Br | . | . | . | . | . | .
Cc1cc(Br)cn2c(CC(C)(C)C)c(-c3cccc(Cl)c3)nc12 | / | / | / | . | ? | .
Cc1nonc1C(=O)N/N=C/c1ccc([N+](=O)[O-])o1 | . | . | . | 5.8µM | 18.4µM | .
COc1ccccc1Oc1coc2cc(OCC(N)=O)ccc2c1=O | . | / | . | . | . | .
CCN(CC)c1ccc(-c2n[nH]c(=S)n2-c2ccccc2)cc1 | ? | . | . | 18.4µM | 23.1µM | .
COc1ccc(NC(=S)NNC(=S)Nc2cccc(C(F)(F)F)c2)cc1 | . | . | . | 5.8µM | 6.51µM | ?
COCOCCn1cc(CN2CCS(=O)(=O)N(Cc3ccc(-c4cccc(CO)c4)cc3)C(C(C)C)C2=O)nn1 (centres undefined) | / | / | / | ? | 21µM | .
O=C(NCc1cccs1)c1cccc2c(-c3cccnc3)coc12 | / | / | / | ? | . | ?
N#C/C(=C(/O)CSc1ccccn1)c1nc2ccccc2s1 | . | . | . | 14.6µM | ? | .
C=CC[C@H](CC(=O)N(CCO)Cc1ccccc1)C(=O)NCCOC(=O)[C@H](CC=C)CC(=O)OC(C)(C)C | ? | . | . | 16µM | 21µM | .
C/C(=N\NC(=S)NC(C)C)c1ccc(Cl)s1 | . | . | . | 14.6µM | 5.8µM | .
SMILES | ELG1 DNA repair | TDP1 inh | Giardia killer | TDP1 cell CPT | DT40 TDP1 no CPT | IL1B secr inh
COc1cc(NC(=O)c2ccccc2F)c(OC)cc1NC(=O)CN1CCOCC1 | ? | . | . | . | ? | .
COc1ccc(NC(=O)Cn2cnc3sc(C)c(S(=O)(=O)N4CCOCC4)c3c2=O)cc1Cl | . | . | . | . | . | .
O=C(OCc1cc(=O)n2nc(C3CC3)sc2n1)c1ccc(NC(=O)c2ccccc2F)cc1 | / | . | / | . | . | /
COc1ccccc1N(CC(=O)NC1CCCC1)C(=O)c1oc(C(C)(C)C)cc1C | ? | . | . | 23.1µM | 14.6µM | -91.5
CCn1c(C(=O)N2CCC(C(=O)NCCCSC3CCCCC3)CC2)cc2sccc21 | 21µM | . | . | ? | 18µM | .
COc1cc(NC(=O)CSc2nnc3c4ccccc4n(C)c3n2)cc(OC)c1OC | / | / | . | . | ? | /
Cc1cc(Oc2ccccc2)nc(NCc2ccccc2)n1 | . | . | . | 11.6µM | 20.6µM | .
COc1ccc(CCNC(=O)c2sc3nc4n(c(=O)c3c2C)CCCC4)cc1OC | / | . | / | ? | ? | /
COc1ccc(C(=O)C2CCCN(C(=O)c3cc(C(C)C)no3)C2)cc1F (centres undefined) | . | / | . | ? | ? | .
Cc1occc1C(=O)Nc1ccccc1C#N | . | . | . | . | . | ?
COc1ccc(CN2CCN(c3ccccn3)CC2)c(OC)c1C | ? | . | . | ? | 13µM | .
CC(C)Oc1ccc(CNC(=O)Cc2ccc(NC(=O)N3CCSc4ncccc43)cc2)cc1 | / | . | / | 16µM | 16µM | /
Cc1ccc(S(=O)(=O)Nc2ccc3c(c2)C(=O)N([C@@H](C)CO)C[C@@H](C)[C@@H](CN(C)CC2CC2)OCCCC[C@@H](C)O3)cc1 | / | / | / | ? | ? | .
CC(=O)Nc1cccc(-c2ccnc3c2CC(C(=O)Nc2cccc(N(C)C)c2)O3)c1 (centres undefined) | / | / | / | 13µM | 10µM | .
O=c1c(-c2ccc(Cl)cc2)nc2cnc(N3CCOCC3)nc2n1CCc1ccccc1 | / | / | / | . | . | /
CNC(=S)Nc1ccc(-c2nc3ccc(C)cc3s2)cc1 | ? | . | . | . | ? | ?
COc1ccc(CCC(=O)NC2CCCCC2)cc1 | . | . | . | . | . | .
Cc1ccc2nc(-c3ccc(NC(=S)NCC(C)(C)CN(C)C)cc3)sc2c1 | / | / | . | 6.5µM | 6.5µM | .
CCc1c(C)nc2ncnn2c1N1CCC(C(=O)N2CCN(c3ccccc3)CC2)CC1 | . | . | / | / | / | /
CCCCNC(=O)c1oc2ccc(S(=O)(=O)N3CCCC3)cc2c1C | ? | / | . | ? | ? | .
COc1ccc(C(NC(=O)C2CCN(Cc3ccc(Oc4ccccc4)cc3)CC2)c2ccccn2)cc1 (centres undefined) | / | / | / | 16µM | 16µM | ?
CCCOc1ccc(C(=O)Nc2ccc3c(c2)OCO3)cc1 | ? | . | . | . | . | .
CN(C)CCNC(=O)c1cccc(-c2cnc3c(NC=O)cc(-c4ccccc4F)cn23)c1 | / | / | / | ? | 21µM | .
COc1ccc(-c2cn3c(C)c(C(=O)N4CCc5ccccc5C4)sc3n2)cc1 | ? | / | . | 18µM | 21µM | .
Cc1nn(CC(=O)NCc2cc3ccccc3[nH]2)c(C)c1[N+](=O)[O-] | . | . | . | . | . | -65
